Results published in PubChem BioAssay (Tox21).
Records with an inconclusive call do not appear. Active and inactive are the calls of the source. Unless noted, the call rests on the fitted dose curve; in most records, active means well fitted curve in the direction sought with a large enough effect in the repeat runs; inconclusive means weak or mixed curves; inactive means no such curve, though single readings can be large; an effect the other way counts as inactive or inconclusive.

What was measured:
[1] = biological target: Thyrotropin receptor (Homo sapiens) (UniProt P16473); test: qHTS assay to identify small molecule antagonists of the thyroid stimulating hormone receptor (TSHR) signaling pathway (AID 1259385; calls by dose curve; further: nearly all actives have a fitted effect of over 20% in size)
Chain of Thyrotropin receptor (Homo sapiens) (P16473 whole entry, looked up): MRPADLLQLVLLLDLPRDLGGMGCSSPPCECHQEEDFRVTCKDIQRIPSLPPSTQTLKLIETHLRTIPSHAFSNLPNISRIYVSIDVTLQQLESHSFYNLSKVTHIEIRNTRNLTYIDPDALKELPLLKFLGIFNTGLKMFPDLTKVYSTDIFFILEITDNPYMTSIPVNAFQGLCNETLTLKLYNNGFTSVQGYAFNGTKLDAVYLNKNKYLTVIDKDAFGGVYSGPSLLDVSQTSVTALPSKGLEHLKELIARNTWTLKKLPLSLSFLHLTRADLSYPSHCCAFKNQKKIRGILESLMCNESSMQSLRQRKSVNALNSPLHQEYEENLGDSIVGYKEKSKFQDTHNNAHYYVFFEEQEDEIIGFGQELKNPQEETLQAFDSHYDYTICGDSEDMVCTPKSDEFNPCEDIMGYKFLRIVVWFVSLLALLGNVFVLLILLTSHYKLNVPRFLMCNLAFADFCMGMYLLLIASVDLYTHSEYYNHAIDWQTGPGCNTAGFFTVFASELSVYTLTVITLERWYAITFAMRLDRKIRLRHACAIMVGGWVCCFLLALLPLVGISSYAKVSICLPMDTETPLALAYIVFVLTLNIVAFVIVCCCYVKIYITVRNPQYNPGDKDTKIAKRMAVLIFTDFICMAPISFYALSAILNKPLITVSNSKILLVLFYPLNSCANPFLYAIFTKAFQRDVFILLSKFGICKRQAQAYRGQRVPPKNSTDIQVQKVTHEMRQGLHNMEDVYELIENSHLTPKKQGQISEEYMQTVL
In short: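 TSHR-HEK293 cells (800/well) plated 18 h, then compounds with Ro20-1724 and TSH at 1.5 ng/mL final, 30 min at room temperature. cAMP quantified by HTRF (cAMP-d2/anti-cAMP-cryptate, 1 h); 15 concentrations in triplicate.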

[2] = qHTS assay to identify small molecule agonists of the estrogen receptor alpha (ER-alpha) signaling pathway in the presence of an antagonist - cell viability counter screen (AID 1259386);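 further: series mostly up to about 92 µM; cells exposed to compounds for 22 h at 37 °C before the viability read; nearly all actives have a fitted effect of over 30% in size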
In short: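 Read-out: CellTiter-Fluor fluorescence after 1hr reagent incubation, measured in the same wells as the luciferase readout. VM7Luc4E2 cells were exposed to 15 compound concentrations with 10.0nM ICI-182,780 for 22hr at 37C.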

[3] = biological target: Progesterone receptor (Homo sapiens) (UniProt P06401); test: qHTS assay to identify small molecule agonists of the progesterone receptor (PR) signaling pathway (AID 1346784; calls by dose curve; further: nearly all actives have a fitted effect of over 30% in size; further: potency means the concentration at half of the fitted maximal effect)
Chain of Progesterone receptor (Homo sapiens) (P06401 whole entry, looked up): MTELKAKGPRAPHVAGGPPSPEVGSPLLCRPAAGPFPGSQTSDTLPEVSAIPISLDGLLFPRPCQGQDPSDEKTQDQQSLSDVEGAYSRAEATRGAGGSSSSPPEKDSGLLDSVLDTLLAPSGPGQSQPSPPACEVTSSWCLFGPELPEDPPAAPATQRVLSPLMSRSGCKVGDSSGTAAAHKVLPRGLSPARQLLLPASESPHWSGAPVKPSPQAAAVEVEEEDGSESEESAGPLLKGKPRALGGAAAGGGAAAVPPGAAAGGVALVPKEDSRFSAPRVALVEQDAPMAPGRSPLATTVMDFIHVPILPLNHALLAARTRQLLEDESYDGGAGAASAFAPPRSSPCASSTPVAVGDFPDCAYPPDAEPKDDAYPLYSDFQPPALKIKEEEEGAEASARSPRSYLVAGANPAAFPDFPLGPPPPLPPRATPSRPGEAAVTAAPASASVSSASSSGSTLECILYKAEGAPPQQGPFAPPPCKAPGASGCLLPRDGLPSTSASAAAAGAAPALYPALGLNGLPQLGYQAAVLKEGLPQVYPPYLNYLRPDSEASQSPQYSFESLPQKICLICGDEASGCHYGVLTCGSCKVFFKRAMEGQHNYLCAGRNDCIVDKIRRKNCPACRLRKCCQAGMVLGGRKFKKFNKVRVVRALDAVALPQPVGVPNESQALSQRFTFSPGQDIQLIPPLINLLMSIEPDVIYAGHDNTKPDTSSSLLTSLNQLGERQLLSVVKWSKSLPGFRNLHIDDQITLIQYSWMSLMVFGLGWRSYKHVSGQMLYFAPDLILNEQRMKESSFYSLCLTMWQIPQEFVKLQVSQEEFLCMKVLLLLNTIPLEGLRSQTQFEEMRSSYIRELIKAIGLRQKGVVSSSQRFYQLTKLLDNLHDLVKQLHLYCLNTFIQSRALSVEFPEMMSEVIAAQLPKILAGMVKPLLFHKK
In short: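 HEK 293T PR-UAS-bla reporter cells, 2% charcoal-stripped FBS; 6 hr settle at 37C/5% CO2, compound (DMSO) 16 hr, LiveBLAzer B/G FRET substrate 2 hr RT, fluorescence intensity read.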

[4] = biological target: Progesterone receptor (Homo sapiens) (UniProt P06401); test: qHTS assay to identify small molecule antagonists of the progesterone receptor (PR) signaling pathway (AID 1346795; active means well fitted inhibition curve with a large enough effect in the signal ratio in the repeat runs, not every such curve was filed as active; the % refers to the signal ratio; further: potency means the concentration at half of the fitted maximal effect)
In short: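 Beta-lactamase reporter, HEK293T PR-UAS-bla line; 2% charcoal-stripped FBS; 6 hr pre-incubation, 37C/5% CO2. Compound + R5020 1 nM final, 16 hr. LiveBLAzer B/G FRET substrate, 2 hr RT; fluorescence intensity read.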

[5] = qHTS assay to identify small molecule antagonists of the progesterone receptor (PR) signaling pathway - cell viability counter screen (AID 1346798); further: series mostly up to about 92 µM; nearly all actives have a fitted effect of over 50% in size
In short: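 Luminescence readout (CellTiter-Glo, 30 min, RT) of viability in PR-UAS-bla HEK293T cells exposed to compound and R5020 agonist for 16 hr at 37C, 5% CO2; run in the same wells as the beta-lactamase reporter read.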

[6] = qHTS assay to identify small molecule agonists of the progesterone receptor (PR) signaling pathway - cell viability counter screen (AID 1346799; calls by dose curve; further: nearly all actives have a fitted effect of over 45% in size)
In short: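 HEK293T PR-UAS-bla, 3,000 cells/well, 2% charcoal-stripped FBS; 6 h settle, compound 16 h at 37C/5% CO2; LiveBLAzer 2 h RT, then CellTiter-Glo 30 min RT, luminescence read.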

[7] = qHTS assay to identify small molecule antagonists of the TGF-beta/Smad signaling pathway - cell viability counter screen (AID 1346824); further: nearly all actives have a fitted effect of over 50% in size
In short: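 SBE-bla HEK 293T cells, incubated overnight, then compound plus 0.25 ng/mL TGF-beta1 (stock added) for 5 hr at 37 C. Viability was read in the same wells by CellTiter-Glo luminescence after 30 min at room temperature.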

[8] = qHTS assay to identify small molecule agonists of the TGF-beta/Smad signaling pathway - cell viability counter screen (AID 1346829); further: top concentration of the series differs between compounds; nearly all actives have a fitted effect of over 45% in size
In short: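 Here the cytotoxicity of library compounds is measured in SBE-bla HEK 293T cells treated for 5 hr, using CellTiter-Glo added to wells already read for the beta-lactamase reporter.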

[9] = biological target: Thyrotropin-releasing hormone receptor (Homo sapiens) (UniProt P34981); test: qHTS assay to identify small molecule antagonists of the thyrotropin-releasing hormone receptor (TRHR) signaling pathway (AID 1346877; active means well fitted inhibition curve with a large enough effect in the repeat runs, not every such curve was filed as active; further: series mostly up to about 51 µM)
Chain of Thyrotropin-releasing hormone receptor (Homo sapiens) (P34981 whole entry, looked up): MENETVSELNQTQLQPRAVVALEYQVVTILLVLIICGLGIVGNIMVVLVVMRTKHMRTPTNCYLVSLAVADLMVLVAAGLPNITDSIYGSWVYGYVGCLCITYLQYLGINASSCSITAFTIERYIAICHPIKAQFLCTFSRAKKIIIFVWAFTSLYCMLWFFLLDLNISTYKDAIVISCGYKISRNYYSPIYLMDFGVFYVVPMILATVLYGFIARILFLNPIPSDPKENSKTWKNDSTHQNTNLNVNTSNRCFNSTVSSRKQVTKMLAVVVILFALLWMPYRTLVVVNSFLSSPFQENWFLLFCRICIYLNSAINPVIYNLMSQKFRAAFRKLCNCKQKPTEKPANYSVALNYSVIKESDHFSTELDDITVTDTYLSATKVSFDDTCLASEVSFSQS
In short: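 HEK293/TRHR cells, 18 h, 37 °C; Ca2+ dye 2 h; cpd 5 min RT; TRH 1 nM final; fluorescence read 3 min, 1 s intervals; 15 concs, triplicate.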

[10] = qHTS assay to identify small molecule agonists of the TGF-beta/Smad signaling pathway (AID 1346859; active means well fitted activation curve with a large enough effect in the signal ratio in the repeat runs, not every such curve was filed as active; the % refers to the signal ratio; further: series mostly up to about 77 µM)
In short: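 Read-out: fluorescence at 460 and 530 nm (405 nm excitation) after a 2 hr room-temperature incubation with beta-lactamase FRET substrate. SBE-bla HEK 293T cells had been treated with test compounds for 5 hr at 37 C.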

Measured: Potency

CCC1=C(C)CN(C(=O)NCCc2ccc(S(=O)(=O)NC(=O)NC3CCC(C)CC3)cc2)C1=O (stereo unspecified)
not listed: [10]
inactive: all other assays above

O=C(O)c1ccccc1-n1cc(C(=O)O)c(=O)c2cc(Nc3c(F)cc(F)cc3Cl)c(Cl)cc21
not listed: [6] | [9]
inactive: all other assays above

CCCN(C1CCN(C(=O)C2CCNCC2)CC1)[C@@H]1CCc2ccc(OC)cc2C1
inactive: [1] | [2] | [3] | [4] | [7] | [8]

CC(C)Oc1ccccc1O
not listed: [6] | [7] | [10]
inactive: all other assays above

Cc1ccccc1CCO
not listed: [5] | [6]
inactive: all other assays above

Cc1ccc(S(=O)(=O)NC(=O)NC2CCCC2)cc1
not listed: [6]
inactive: all other assays above

CC(O)CN (stereo unspecified)
not listed: [6]
inactive: all other assays above

CC1(C)CC(O)CC(C)(C)N1[O]
not listed: [5] | [10]
inactive: all other assays above

CC(C)Cc1nccs1
not listed: [6]
inactive: all other assays above

CCCC1CCOC(C)S1 (stereo unspecified)
not listed: [5]
inactive: all other assays above

C[Si](C)(C)O[Si](C)(C)O[Si](C)(C)C
not listed: [5] | [6]
inactive: all other assays above

CCOC(OCC)OCC
not listed: [5] | [9]
inactive: all other assays above

CC(Cc1ccccc1)(NC(=O)CN)c1ccccc1 (stereo unspecified)
inactive: [1] | [2] | [3] | [4] | [6] | [8]

C=C(C)C(=O)OCCCCCCCCCCOC(=O)C(=C)C
not listed: [5]
inactive: all other assays above

Oc1ccc(Oc2ccccc2)cc1
active: [4] 20.6 µM
not listed: [6] | [7] | [9]
inactive: all other assays above

FC1(F)C(F)(F)C(F)(F)C2(F)C(F)(C1(F)F)C(F)(F)C(F)(F)C1(F)C(F)(F)C(F)(F)C(F)(F)C(F)(F)C12F (stereo unspecified)
not listed: [5] | [9]
inactive: all other assays above

CC(CN=Cc1ccccc1O)N=Cc1ccccc1O (stereo unspecified)
not listed: [5]
inactive: all other assays above

CCCCCO
not listed: [5] | [7]
inactive: all other assays above

O=Cc1ccc([N+](=O)[O-])cc1
not listed: [5] | [6] | [9]
inactive: all other assays above

Sc1nc(S)nc(S)n1
not listed: [5]
inactive: all other assays above

CC1(C)[C@@H]2CC[C@]3(C2)[C@@H]1C(=O)CCC3(C)C
inactive: [1] | [2] | [3] | [4] | [5] | [8]

CCCC1CCCC(=O)O1 (stereo unspecified)
not listed: [6] | [10]
inactive: all other assays above

Cc1cc(N)n(-c2ccccc2)n1
not listed: [5] | [7] | [10]
inactive: all other assays above

OCCc1ccncc1
not listed: [6] | [10]
inactive: all other assays above

O=[N+]([O-])c1cccc(I)c1
not listed: [5] | [7] | [9]
inactive: all other assays above

O=C(O)c1ccncc1
not listed: [5] | [7] | [10]
inactive: all other assays above

CC(C)(C)c1cc(C=O)cc(C(C)(C)C)c1O
not listed: [5] | [6]
inactive: all other assays above

C=C[Si](OCC)(OCC)OCC
not listed: [5] | [7]
inactive: all other assays above

CC(COc1ccccc1)NC(C)C(O)c1ccc(O)cc1 (stereo unspecified)
not listed: [5] | [7] | [10]
inactive: all other assays above

O=[N+]([O-])c1ccc(Cl)cc1Cl
active: [3] 24 µM
not listed: [6]
inactive: all other assays above
